Assay results from PubChem BioAssay (NCATS).
Records with an inconclusive call do not appear. A number with no mark means an inactive call. The source made the active and inactive calls. The call rests on the fitted dose curve; in most records, active means well fitted curve in the direction sought with a large enough effect; inconclusive means small, poorly fitted or top-dose-only effect, or another doubt; inactive means no such curve, though single readings can be large; an effect the other way counts as inactive or inconclusive.

Assays:
[1] = P-glycoprotein substrates identified in KB-8-5-11 adenocarcinoma cell line, qHTS therapeutic library screen (AID 1346987); further: nearly all actives have a fitted effect of over 65% in size; on activity change, negative = cytotoxicity: series mostly up to about 44 µM; on the % scale 0 is the no-effect control and ±100 the full control effect
Summary of the method: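 Steps: plate 500 KB-8-5-11 cells/well in DMEM + 10% FCS (colchicine removed); pin compounds in dose-response; incubate 72 h, 37 degree C, 5% CO2; add CellTiter-Glo, 5 min; read luminescence.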

[2] = NS1 protein of Zika virus - qHTS assay to identify small molecule inhibitors in human HEK 293 cells (AID 1347053); further: nearly all actives have a fitted effect of over 55% in size;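 on activity change, negative = inhibition: series mostly up to about 46 µM; plate controls were infected untreated cells for no effect and uninfected cells for full effect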
Summary of the method: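 HEK 293 cells pretreated with compound for 1 h, then infected with ZIKV MR766 (MOI 0.5) for 24 h at 37 C. NS1 detected by TR-FRET with two anti-NS1 antibodies; normalized to uninfected (0%) and infected (100%) wells.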

[3] = qHTS of pediatric cancer cell lines to identify multiple opportunities for drug repurposing: Primary screen for TC32 cells (AID 1347089); further: nearly all actives have a fitted effect of over 60% in size; on activity change, negative = cytotoxic: on the % scale 0 is the no-effect control and ±100 the full control effect
Summary of the method: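 In the primary qHTS, MIPE compounds were tested at 11 concentrations (0.78 nM to 46 µM) and NPC compounds at 8 (0.59 nM to 46 µM) on TC32 cells for 48 h. CellTiter-Glo luminescence gave viability.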

[4] = qHTS of pediatric cancer cell lines to identify multiple opportunities for drug repurposing: Primary screen for SJ-GBM2 cells (AID 1347091);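 on activity change, negative = cytotoxic: plate controls were DMSO neutral control for no effect and bortezomib for full effect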
Summary of the method: (§1)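 Cell viability, CellTiter-Glo luminescence; 500-1,000 cells/well, 8- or 11-point titration, 48 h compound exposure at 37 degrees C, 5% CO2. Controls: DMSO neutral, bortezomib 2.3 µM final as positive.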

[5] = qHTS of pediatric cancer cell lines to identify multiple opportunities for drug repurposing: Primary screen for A673 cells (AID 1347092); further: nearly all actives have a fitted effect of over 45% in size
Summary of the method: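 48 h compound exposure, A673, 500-1,000 cells/well, 37 degrees C/5% CO2. MIPE: 11-point, 0.78 nM-46 µM; NPC: 8-point, 0.59 nM-46 µM (final). Readout CellTiter-Glo luminescence after 15 min RT.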

[6] = qHTS of pediatric cancer cell lines to identify multiple opportunities for drug repurposing: Primary screen for SK-N-MC cells (AID 1347093)
Summary of the method: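 Metabolically active cells were quantified by ATP-dependent luminescence (CellTiter-Glo, 15 min at room temperature) following 48 h treatment. Cells had been plated at 500-1,000 per well and settled for 5 h beforehand.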

[7] = qHTS of pediatric cancer cell lines to identify multiple opportunities for drug repurposing: Primary screen for NB-EBc1 cells (AID 1347095);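 on activity change, negative = cytotoxic: plate controls were DMSO neutral control for no effect and bortezomib for full effect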
Summary of the method: (§2)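 Phenotypic viability qHTS, 48 h compound exposure, CellTiter-Glo luminescence read-out; multi-concentration dosing so that potency and efficacy derive directly from the primary screen's curves.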

[8] = qHTS of pediatric cancer cell lines to identify multiple opportunities for drug repurposing: Primary screen for U-2 OS cells (AID 1347096); further: nearly all actives have a fitted effect of over 50% in size;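 on activity change, negative = cytotoxic: plate controls were DMSO wells for no effect and bortezomib positive control wells for full effect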
Summary of the method: (§3)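 Cells (500-1,000/well) rested 5 h, then received compounds for 48 h; metabolically active cells were measured by CellTiter-Glo luminescence. Final concentrations spanned up to 46 µM (MIPE, 11-point) or 0.59 nM-46 µM (NPC, 8-point) in primary screens, 11-point in follow-ups.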

[9] = qHTS of pediatric cancer cell lines to identify multiple opportunities for drug repurposing: Primary screen for Saos-2 cells (AID 1347097); further: nearly all actives have a fitted effect of over 40% in size
Summary of the method: as §2

[10] = qHTS of pediatric cancer cell lines to identify multiple opportunities for drug repurposing: Primary screen for SK-N-SH cells (AID 1347098); further: nearly all actives have a fitted effect of over 65% in size; on activity change, negative = cytotoxic: on the % scale 0 is the no-effect control and ±100 the full control effect
Summary of the method: as §3

[11] = qHTS of pediatric cancer cell lines to identify multiple opportunities for drug repurposing: Primary screen for NB1643 cells (AID 1347099); further: nearly all actives have a fitted effect of over 50% in size
Summary of the method: as §2

[12] = qHTS of pediatric cancer cell lines to identify multiple opportunities for drug repurposing: Primary screen for LAN-5 cells (AID 1347100);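 on activity change, negative = cytotoxic: plate controls were DMSO neutral control for no effect and bortezomib positive control for full effect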
Summary of the method: as §3

[13] = qHTS of pediatric cancer cell lines to identify multiple opportunities for drug repurposing: Primary screen for BT-12 cells (AID 1347101); further: nearly all actives have a fitted effect of over 25% in size;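 on activity change, negative = cytotoxic: plate controls were DMSO for no effect and bortezomib positive control for full effect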
Summary of the method: as §3

[14] = qHTS of pediatric cancer cell lines to identify multiple opportunities for drug repurposing: Primary screen for Rh18 cells (AID 1347102); further: nearly all actives have a fitted effect of over 65% in size; on activity change, negative = cytotoxic: on the % scale 0 is the no-effect control and ±100 the full control effect
Summary of the method: as §3

[15] = qHTS of pediatric cancer cell lines to identify multiple opportunities for drug repurposing: Primary screen for BT-37 cells (AID 1347094);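 on activity change, negative = cytotoxic: series mostly up to about 57 µM; plate controls were DMSO for no effect and bortezomib for full effect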
Summary of the method: as §2

[16] = qHTS of pediatric cancer cell lines to identify multiple opportunities for drug repurposing: Primary screen for DAOY cells (AID 1347090); further: nearly all actives have a fitted effect of over 55% in size;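 on activity change, negative = cytotoxic: series mostly up to about 46 µM; plate controls were DMSO for no effect and bortezomib for full effect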
Summary of the method: as §1
Potency means the concentration at half of the fitted maximal effect.

SMILES: CCNC(=O)c1cc2c(-c3cc(OCCN4CCCC4)c(Cl)cc3Cl)nc(N)nc2s1
- Potency [1]: 5260 nM (active)
- Potency [2]: inactive
- Potency [3]: 3700 nM (active)
- Potency [4]: 2090 nM (active)
- Potency [5]: 1180 nM (active)
- Potency [6]: 2640 nM (active)
- Potency [7]: 935 nM (active)
- Potency [8]: inactive
- Potency [9]: 3720 nM (active)
- Potency [10]: 3040 nM (active)
- Potency [11]: 2640 nM (active)
- Potency [12]: 1480 nM (active)
- Potency [13]: inactive
- Potency [14]: 4690 nM (active)

SMILES: CCc1nc(-c2cccc(C)c2)c(-c2ccnc(NC(=O)c3ccccc3)c2)s1
- Potency [1]: 20900 nM (active)
- Potency [2]: 10500 nM (active)
- Potency [3]: inactive
- Potency [5]: 23500 nM (active)
- Potency [6]: 29600 nM (active)
- Potency [15]: 27300 nM (active)
- Potency [7]: 20900 nM (active)
- Potency [10]: inactive
- Potency [11]: 18700 nM (active)
- Potency [14]: inactive

SMILES: COc1cc(OC)c(C=CS(=O)(=O)Cc2ccc(OC)c(NCC(=O)O)c2)c(OC)c1
- Potency [1]: 264 nM (active)
- Potency [2]: 469 nM (active)
- Potency [3]: 294 nM (active)
- Potency [4]: 166 nM (active)
- Potency [5]: 148 nM (active)
- Potency [6]: 93.5 nM (active)
- Potency [7]: 187 nM (active)
- Potency [9]: 59 nM (active)
- Potency [10]: 7640 nM (active)
- Potency [11]: 37.2 nM (active)
- Potency [12]: 148 nM (active)
- Potency [14]: inactive

SMILES: C[C@H](NC(=O)[C@@H](O)c1cc(F)cc(F)c1)C(=O)N[C@@H]1C(=O)N(C)c2ccccc2-c2ccccc21
- Potency [1]: inactive
- Potency [2]: inactive
- Potency [3]: inactive
- Potency [16]: inactive
- Potency [15]: inactive
- Potency [8]: inactive
- Potency [12]: inactive
- Potency [13]: inactive
- Potency [14]: inactive

SMILES: C=CCNc1c(O)cc2c(O)c1C[C@@H](C)C[C@H](OC)[C@@H](O)[C@@H](C)C=C(C)[C@H](OC(N)=O)[C@@H](OC)C=CC=C(C)C(=O)N2
- Potency [1]: 6620 nM (active)
- Potency [2]: inactive
- Potency [3]: 1650 nM (active)
- Potency [4]: 526 nM (active)
- Potency [5]: 935 nM (active)
- Potency [6]: 1180 nM (active)
- Potency [15]: 217 nM (active)
- Potency [7]: 1320 nM (active)
- Potency [10]: 3040 nM (active)
- Potency [11]: 1480 nM (active)
- Potency [12]: 1870 nM (active)
- Potency [14]: 935 nM (active)

SMILES: COc1cc(C(C)C)c(Oc2cnc(NC(CO)CO)nc2N)cc1I
- Potency [1]: inactive
- Potency [2]: inactive
- Potency [3]: inactive
- Potency [4]: inactive
- Potency [5]: 372 nM (active)
- Potency [6]: 1050 nM (active)
- Potency [15]: inactive
- Potency [7]: 26400 nM (active)
- Potency [10]: 1080 nM (active)
- Potency [11]: 2960 nM (active)
- Potency [12]: inactive

SMILES: O=C1c2cccc(O)c2C(=O)c2c(O)cc(CO)cc21
- Potency [1]: inactive
- Potency [2]: inactive
- Potency [3]: inactive
- Potency [4]: inactive
- Potency [5]: inactive
- Potency [8]: inactive
- Potency [9]: inactive
- Potency [10]: inactive
- Potency [11]: 26400 nM (active)
- Potency [12]: inactive
- Potency [13]: inactive
- Potency [14]: inactive

SMILES: CC(C)(C)[C@H](NC(=O)c1ccc(N)c(Cl)c1)C(=O)N1CCC[C@@H]1C(=O)N[C@H](C#N)CC(=O)O
- activity change, negative = cytotoxicity [1]: 2.87% [at 5.11 µM]
- activity change, negative = inhibition [2]: 0.927% [at 4.81 µM]
- activity change, negative = cytotoxic [3]: 10.4% [at 4.81 µM]
- activity change, negative = cytotoxic [4]: 0.43% [at 4.84 µM]
- Potency [6]: 235 nM (active)
- activity change, negative = cytotoxic [15]: -11.4% [at 6.03 µM]
- activity change, negative = cytotoxic [7]: 14.9% [at 4.84 µM]
- activity change, negative = cytotoxic [8]: 9.94% [at 4.84 µM]
- activity change, negative = cytotoxic [10]: 23.1% [at 6 µM]
- Potency [11]: 1050 nM (active)
- activity change, negative = cytotoxic [12]: 8.05% [at 4.84 µM]
- activity change, negative = cytotoxic [13]: 15.5% [at 6.03 µM]
- activity change, negative = cytotoxic [14]: 0.535% [at 4.84 µM]

SMILES: COC(=O)C1C2CC3c4[nH]c5cc(OC)ccc5c4CCN3CC2CC(OC(=O)c2cc(OC)c(OC)c(OC)c2)C1OC (stereo unspecified)
- Potency [1]: inactive
- Potency [2]: inactive
- Potency [3]: inactive
- Potency [6]: 3720 nM (active)
- Potency [9]: 18700 nM (active)
- Potency [12]: inactive

SMILES: COc1cc2ncnc(Nc3cccc(Br)c3)c2cc1OC
- Potency [1]: inactive
- Potency [2]: inactive
- Potency [3]: inactive
- Potency [4]: 20900 nM (active)
- Potency [5]: 5.9 nM (active)
- Potency [6]: 11.8 nM (active)
- Potency [15]: 24300 nM (active)
- Potency [9]: 29600 nM (active)
- Potency [11]: 7430 nM (active)

SMILES: CCN(CC)Cc1ccc2cc(COC(=O)Nc3ccc(C(=O)NO)cc3)ccc2c1
- Potency [1]: 7430 nM (active)
- Potency [3]: 5870 nM (active)
- Potency [16]: 2960 nM (active)
- Potency [4]: 743 nM (active)
- Potency [5]: 1480 nM (active)
- Potency [6]: 833 nM (active)
- Potency [15]: 1930 nM (active)
- Potency [7]: 833 nM (active)
- Potency [8]: 3720 nM (active)
- Potency [9]: 935 nM (active)
- Potency [10]: 1520 nM (active)
- Potency [11]: 1180 nM (active)
- Potency [12]: 526 nM (active)
- Potency [13]: 3060 nM (active)
- Potency [14]: 743 nM (active)

SMILES: Cn1cnc(=N)c2[nH]cnc21
- Potency [1]: 10500 nM (active)
- Potency [2]: inactive
- Potency [16]: 1180 nM (active)
- Potency [4]: 1480 nM (active)
- Potency [5]: 187 nM (active)
- Potency [6]: 83.3 nM (active)
- Potency [7]: 662 nM (active)
- Potency [8]: 2350 nM (active)
- Potency [9]: 743 nM (active)
- Potency [10]: 1920 nM (active)
- Potency [11]: 166 nM (active)
- Potency [12]: 418 nM (active)
- Potency [13]: 1530 nM (active)
- Potency [14]: 264 nM (active)

SMILES: C[C@@]12C(=O)OC(=O)[C@@]1(C)C1CCC2O1
- Potency [1]: 5260 nM (active)
- Potency [3]: 13100 nM (active)
- Potency [16]: 2960 nM (active)
- Potency [4]: 2090 nM (active)
- Potency [5]: 4690 nM (active)
- Potency [6]: 2350 nM (active)
- Potency [15]: 2170 nM (active)
- Potency [7]: 2350 nM (active)
- Potency [8]: inactive
- Potency [10]: 3830 nM (active)
- Potency [11]: 1480 nM (active)
- Potency [12]: 2350 nM (active)
- Potency [13]: 8630 nM (active)
- Potency [14]: 1870 nM (active)
